Pf Dd2 growth: blocks in vitro growth of P. falciparum Dd2; Potency, µM (doses to about 28.9 µM), inactives show at the highest dose activity, negative = inhibition, most hits filed as inhibitors; hit rate 4.3% among 120,000; P. falciparum Dd2 growth, SYBR Green, 72 h; active = well fitted inhibition curve with a large enough effect;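 note: plate controls were DMSO vehicle for no effect and reference drug for full effect; nearly all actives have a fitted effect of over 65% in size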
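Readout: SYBR Green fluorescence, 485 nm excitation, 535 nm emission, after ~16 h lysis at 37C. Before that, Dd2-infected red cells (2.5% hematocrit) grew 72 h with compound, 29 uM top final concentration.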
Active calls of the source: *; i = inactive; [ ] = another dose, or the depositor's remark. This is one part of a sample in which hits are shown more often than they occur. Potency is the fitted concentration of half-maximal effect.

SMILES | Pf Dd2 growth
CN(C)C(=O)CN1C(=O)CO[C@H](c2ccc(NC(=O)c3cccc(C#N)c3)cc2)[C@H]1CO | -5.0%
CCc1ccc(CN2CCC(C(=O)Nc3ccc(Oc4cccnc4)cc3)CC2)o1 | 11.2µM*
O=c1n(-c2ccc(C(F)(F)F)cc2)nc2n1CCN(Cc1ccccc1)C2 | -4.7%
CCc1nn(CC(=O)NCCCN2CCN(C)CC2)c(=O)c2cc3occc3n12 | 57.2%
COc1cccc(CNC(=O)C2CCCN(c3cnn(Cc4ccccc4)c(=O)c3)C2)c1 (stereo not given) | i
CCc1ccc(CNC(=O)c2cc3c(s2)-c2ccccc2OC3)cc1 | 11.0%
COCc1nc(C2CCNC2)no1 (stereo not given) | 10.4%
COc1ccc(-c2cn3cccnc3n2)cc1NC(=O)Nc1cc(C)ccc1C | 11.2µM*
COCC(NC(=O)c1csc(-c2cccs2)n1)c1ccnn1C (stereo not given) | -0.2%
COc1ccc(-c2nc3c(c(-c4ccccc4)n2)CN(C(=O)Nc2ccccc2)CC3)cc1 | -18.1%
CCN1CCC2(Cc3ccccc3CN(C(=O)Cc3ccc(OC)cc3)C2)C1 (stereo not given) | 8.91µM*
COc1ccc(C2Cn3nnc(-c4noc(-c5ccc(OC)c(F)c5)n4)c3CO2)cc1 (stereo not given) | i
Cc1cnc(-c2cccnc2)n1C1CCCN(CC2CCCCC2)C1 (stereo not given) | 11.2µM*
COc1ccccc1N1CCCc2ncc(C(=O)N3CC[S+](=O)([O-])CC3)cc21 | 57.8%[44.1 µM]
O=C1[C@@H]2C[C@@H](CN2C(=O)c2ccccc2F)Oc2ccccc2N1Cc1ccccc1 | -15.9%[44.1 µM]
COc1ccc(-c2nc(-c3ccccc3)nc3c2CN(C(=O)c2ccccc2C)CC3)cc1 | 10µM*
Cc1ccn2c(Nc3ccccc3C)c(-c3ccccn3)nc2c1 | 3.16µM*
COc1ccc(C(=O)NC(c2ccc(Cl)cc2)c2cc(Cl)c3cccnc3c2O)cc1 (stereo not given) | 2.82µM*
O=C(c1c[nH]c2ncccc12)N1CCC(N2CCCC2)CC1 | -13.8%[44.1 µM]
COc1cc(=O)n2c(c1C(=O)Nc1ccc(Cl)c(Cl)c1)CCCC2 | 1.8%
COc1ccc(Nc2ncc(-c3cccnc3)c3c2OCC3)cc1 | i
COc1nc(C)c(C(=O)N2C[C@H](CO)C[C@H](CN3CCCC3)C2)s1 | -13.3%
CCNC(=O)C1N(C(C)C)C(=O)C12CCCCC2 (stereo not given) | -9.1%
COCC(=O)Nc1ccc(-c2noc([C@@H]3CCCN3Cc3ccc(F)cc3)n2)cn1 | -9.9%[44.1 µM]
O=C(c1ccc2ncccc2c1)N1CCCC(Nc2ccc(F)cc2)C1 (stereo not given) | -1.3%
SMILES | Pf Dd2 growth
CCOc1ccc(CN2CCN(c3ncnc4sc5c(c34)CC(C)CC5)CC2)cc1 (stereo not given) | 24.6%
CCc1cccc(NC(=O)CCS(=O)(=O)c2cc(Br)cc3c2N(C(C)=O)CC3)c1 | -9.9%
Cc1ccc(CN2CCC(c3nnc(CN(C)C)n3C3CC3)CC2)o1 | -0.3%
NC(=O)c1nc(Nc2ccccc2)sc1NC(=O)c1c(F)cccc1F | 52.7%
O=C(C1CCCC1)N1CC2(CCN(Cc3ccccn3)CC2)Cc2ccccc21 | 10µM*
O=C1COCC2(CN1Cc1ccccc1)CN(C(=O)C1(c3ccccc3)CC1)C2 | i
COc1ncccc1-c1ccnc(-c2nnc(C)n2-c2ccccc2)c1 | i
O=C(O)CCCNC(=O)Cn1nc2c(cc1=O)CCCC2 | -22.2%
COc1ccc(-c2nnc(SCc3cccc(Cl)c3)o2)cc1 | 43.9%
Cc1c(-c2ccccc2)c(=O)oc2ccc(OC(=O)N3CCOCC3)cc12 | i
CCOc1ccc(NC(=O)Cn2cc(C(=O)c3ccc(C)c(C)c3)c(=O)c3cc(OC)c(OC)cc32)cc1 | 11.7%
COc1cc(NC(=O)Cn2cc(S(=O)(=O)c3ccccc3)c(=O)c3ccccc32)cc(OC)c1 | i
COc1cc(=O)n2c(c1C(=O)Nc1cccc(Cl)c1C)CCCC2 | 48.4%
Cc1ccc(C(=O)CC2(O)C(=O)N(Cc3ccccc3)c3ccc(Br)cc32)cc1 (stereo not given) | 10µM*
COCCNC(=O)c1ccc(OC2CCN(Cc3cccc4c3OCO4)CC2)c(Cl)c1 | 7.08µM*
CCCCN1CCN(C(=O)c2cnc(-c3ccccc3)nc2-c2ccncc2)CC1 | -26.7%
CCOCCOC1CCN(C(=O)c2ccc3[nH]ccc3c2)CC1 | -13.5%
CCCNC(=O)c1cccc2c1CCN2C(=O)Nc1ccc(OC)cc1 | -14.1%
COCCOCC(=O)N1CCC(N2C(=O)C3(CCCCC3)C2c2ccccc2)CC1 (stereo not given) | -11.0%
c1cc(-c2cc(-c3ccncc3)c3cncn3c2)cc(N2CCOCC2)c1 | i
COc1ccc(OC)c(NC(=O)CSC2=Nc3ccccc3C3=NC(CCC(=O)NCc4ccccc4)C(=O)N23)c1 (stereo not given) | 12.6µM*
CC(C)(O)c1cn(C[C@H]2CC3CCN2C[C@@H]3C(=O)NCc2ccccc2)nn1 (stereo not given in full) | -0.6%[44.1 µM]
Cc1ccc(C(=O)NC2CCN(c3cnn(C)c(=O)c3)CC2)s1 | -13.1%
Cc1ccc(-n2c(SCC(=O)Nc3ccc4c(c3)OCO4)nc3c([nH]c4ccccc43)c2=O)cc1 | 10µM*
Cc1nn2c(c1-c1cccc3cn[nH]c13)N(C(=O)Cc1ccccc1)CCC2 | -1.3%[44.1 µM]
SMILES | Pf Dd2 growth
Cn1c(=O)c2c(nc(SCC(=O)Nc3ccc(F)cc3F)n2Cc2ccccc2)n(C)c1=O | -10.9%
Cc1cc(C)c(Cn2c3ccccc3c3cnn(CC(=O)NCc4ccc(Cl)cc4)c(=O)c32)c(C)c1 | 7.94µM*
O=C(NCc1cccc(Br)c1)C1CCN(c2cnc3nccnc3c2)CC1 | i
O=C1NCCCCCCN(C(=O)CC2CCCC2)[C@@H]2CCCC[C@H]12 | -13.4%
Cc1cc(C(F)(F)F)n2ncc(C(=O)N3C[C@@H](C)[C@](O)(C4CCC4)C3)c2n1 | 14.1µM*
COc1ccc(C(C)=O)cc1CSc1nc(NCCc2ccccc2)c2ccccc2n1 | 11.2µM*
CN1C(=O)CCC2(CNC(=O)c3cn[nH]c3-c3ccc(F)cc3)CCC=C12 (stereo not given) | -25.9%
Cc1cccc(-c2nc3cnccn3c2NCCC(=O)N(C)C)c1 | 9.2%
COc1ccccc1NC(=O)CN1CCN(CC(=O)Nc2ccc(F)c(F)c2)CC1 | -21.9%
COCCNC(=O)c1cc(C2CC2)nc2c1c(C1CCCN1)nn2-c1ccccc1 (stereo not given) | 11.2µM*
Cc1noc(C)c1-c1cc(-c2ccncc2)cn2cncc12 | -27.3%[44.1 µM]
Cc1cccc(CC(=O)N2CCCN(c3cc(-c4ccc(Br)cc4)[nH]n3)CC2)c1 | i
CCCCC(=O)N1CCc2c(nc3cc(-c4ccccc4Cl)[nH]n3c2=O)C1 | i
O=C(Nc1ccc(F)cc1)N1CCC(O)(c2csc(CN3CCc4ccccc4C3)n2)CC1 | -7.0%
CCCn1cc(-c2ccncc2)cc1C(=O)NCc1ccc(OC)cc1 | i
O=C1NCCCC[C@@H]1Nc1ccc(-c2nc(COc3ccccc3)no2)cn1 | -20.3%
COc1ccc(OC)c(NC(=O)C2Cn3cccc3C(=O)N2C)c1 (stereo not given) | i
N#CC1(c2ccccc2)CCN(C(=O)[C@H]2CCC[C@@H](O)C2)CC1 | 0.1%
COc1ccc(C(=O)N[C@@H]2C=C[C@@H](c3c(C)nn(-c4ccccc4)c3C)C2)cc1 | -23.6%[44.1 µM]
CCOCCCNC(=O)c1cc2c(=O)n(C)c3ccccc3c2n1C | 7.9%
